Compounds with a hit are over-represented: about 6.6% of the library has one in this group of screens.
CSC inhib – cancer stem cell viability inhibitors, primary screen, luminescence | inhibition, % at 7.5 µM | AID 2717, 2010 | 300,000 compounds, 1.1% hits | cancer stem cell-like cells viability; in the data active means inhibition above about 75%; inconclusive means no clear call, values can overlap the other calls; tested in HMLE shEcad cells
Gli-Sufu antag – Gli-Sufu pathway antagonists, primary screen, luciferase luminescence, Sufu-KO-LIGHT cells, uHTS; Sufu-KO-LIGHT fibroblasts, Gli luciferase reporter luminescence; inhibition, % at 5 µM; 340,000 compounds, 0.74% hits; AID 588413, 2011;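 active means inhibition above about 55%, limit read from the data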;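 further: 0% = DMSO-treated cells and 100% = wells with medium but no cells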
Beta cell apopt – inhibitors of cytokine-induced beta cell apoptosis, primary screen, luminescence. AID 435005, 2010. protection from apoptosis, % (concentration not given with the values). 300,000 compounds, 0.8% hits. INS-1E cytokine-induced death, ATP luminescence, 48 h; percent of positive-control rescue, neutral wells zero;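 active means Every replicate reaches about 75%, or at least half do and their mean reaches it too, limit read from the data; inconclusive means At least half of replicates reach the limit but their mean does not; inactive means Under half of replicates reach the limit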;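 further: 0% = cytokine-treated negative control wells and 100% = positive control rescue; higher means more ATP so stronger rescue from cytokine killing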
NR3A LBD binder – binders of NR3A ligand-binding domain, primary screen, biophysical, differential scanning fluorimetry, uHTS. NR3A LBD differential scanning fluorimetry, Tm shift; 0% = protein alone, 100% = glycine-bound protein. Tm shift relative to glycine control, % at 25 µM. 340,000 compounds, 2.5% hits. Glutamate receptor ionotropic, NMDA 3A (GRIN3A) ligand-binding domain. AID 1259313, 2017;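 active means melting temperature shift of at least 10% of the positive control shift, at one fixed dose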
Mdm2 MdmX PPI – inhibitors of human Mdm2-MdmX association, primary screen, cell-based, luminescence, split luciferase, SaOS-2, uHTS; Protein Mdm4 (Homo sapiens) + E3 ubiquitin-protein ligase Mdm2 (Homo sapiens), …; SaOS-2 split-luciferase Mdm2/MdmX complementation; inhibition, % at 8 µM; 330,000 compounds, 3% hits; AID 485346, 2010;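 active means inhibition of at least 50% at 8 µM in the primary screen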
MPTP inh – mitochondrial permeability transition pore inhibitors, primary screen, biochemical, isolated mouse mitochondria, absorbance | inhibition, % at 10 µM | 360,000 compounds, 1.4% hits | Ca2+ swelling absorbance, 30 min;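 active means inhibition of 50% or more, scaled per plate between neutral and stimulator controls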;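 further: 0% = DMSO wells given calcium and 100% = 1 mM EGTA wells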
* = called active by the depositor; ? = inconclusive; . = no result given.

SMILES	CSC inhib	Gli-Sufu antag	Beta cell apopt	NR3A LBD binder	Mdm2 MdmX PPI	MPTP inh
O=C(CC(C(=O)O)c1cccc(Cl)c1)c1ccccc1 (stereo unspecified)	-11	31	-5	2	18	1
O=C(CSCc1ccc(Cl)cc1)Nc1cccc(C(=O)Nc2ccccc2C(=O)O)c1	18	-1	3	10*	4	1
CC1=C(C(=O)N(C)C)CC(CC(=O)NCC2CCCCC2)C(=O)N1Cc1ccc(F)cc1 (stereo unspecified)	.	.	.	.	.	0
COc1ccc(-c2csc(NC(=S)NC(=O)c3cccs3)n2)cc1Br	41	6	9	38*	33	2
Cc1ccc(NC(=O)Nc2nnc(Cc3ccc([N+](=O)[O-])cc3)s2)cc1	.	-30	5	22*	-7	34
Oc1ccc2ccccc2c1CNc1ccccc1	.	0	.	-9	.	1
O=C(Cn1ncc2c([nH]c3ccccc32)c1=O)Nc1ccc(CN2CCCCC2)cc1	-9	-5	.	0	49	-1
C[C@@H]1CN([C@@H](C)CO)C(=O)c2cc(Br)cnc2O[C@H]1CN(C)C(=O)Cc1ccccn1	.	.	.	.	.	-3
Cc1ccc(C(=O)NNC(=O)C2CCN(C(=O)OC(C)(C)C)CC2)cc1	-1	26	-5	30*	-9	0
Cc1ccccc1Nc1c(-c2ccccn2)nc2c(C)cccn12	6	0	96*	1	-19	1
N#Cc1ccc(C(=O)Nc2cc(S(=O)(=O)Nc3ccc(Cl)cc3)ccc2N2CCCCC2)cc1	35	41	12	22*	-3	40
CCN(CC)C(=O)Oc1ccc(Cl)c2cccnc12	-9	-3	-1	0	4	2
CC/C(=N\NC(=O)c1nnn(-c2nonc2N)c1CN(C)c1ccccc1)c1ccccc1	27	1	-1	242*	16	0
Cn1cc(C(=O)Nc2ccc(Cl)cc2)c(C(F)(F)F)n1	-6	5	-5	1	0	8
COc1cccc(-c2nc(CS(=O)(=O)CC(=O)Nc3ccccc3Br)c(C)o2)c1	-1	6	-2	0	22	-2
Cc1ccc(-n2nc3ccc(NC(=O)/C=C/c4ccco4)cc3n2)cc1	11	-7	4	24*	-103	5
N#C/C(=C\c1ccc(F)cc1)c1nc(-c2ccco2)cs1	-1	-50	9	24*	0	3
O=C(CNc1cccc2ccccc12)N/N=C/c1cccc(Oc2ccccc2)c1	-31	-1	-3	17*	27	-1
CC1(C)CC(=O)C=C(NC2CCCCCC2)C1	1	-6	-4	11*	-21	1
O=C(NC1CCSC1=O)c1ccc(Oc2ccc(F)cc2)nc1 (stereo unspecified)	-20	0	-9	0	1	-3
N#Cc1c(C(F)(F)F)cc(-c2ccc(F)cc2)[nH]c1=O	-4	-5	1	0	6	4
O=c1[nH]c2ccccc2nc1/C=C/c1ccc(F)cc1	-4	-87	8	-4	-82	-1
CCCC1NC(=O)c2cccnc2-n2c1nc1ccc(Cl)cc1c2=O (stereo unspecified)	.	.	.	.	.	1
Cc1ccc(S(=O)(=O)c2c(C)cc(C)nc2Cl)c(C)c1	-19	-3	-4	-2	-12	-2
CCCN1CCN(CCCNC(=O)c2cc3c(s2)-c2ccccc2OC3)CC1	7	17	0	-3	40	0
SMILES	CSC inhib	Gli-Sufu antag	Beta cell apopt	NR3A LBD binder	Mdm2 MdmX PPI	MPTP inh
CCCC(=O)Nc1ccc2c(c1)C(=O)NC2=O	2	3	-7	2	-12	-3
Oc1ccc(C[C@@H]2CNC(=S)N2CCCCC2CCCCC2)cc1	115*	21	-3	0	-17	2
c1cc2c3c(cccc3c1)-c1cnccc1-2	.	14	.	-1	.	0
N#C/C(=C\c1ccc(-c2ccccc2)cc1)c1nc(-c2ccco2)cs1	-3	-5	0	28*	-8	6
COc1ccc(OC)c(Cc2nnc(CCC(=O)NCc3nc4ccccc4s3)o2)c1	.	-3	-6	-1	-10	0
CC(NC(=O)c1ccc([N+](=O)[O-])o1)C12CC3CC(CC(C3)C1)C2 (stereo unspecified)	97*	-32	.	-1	44	-1
Cc1ccc(C(=O)Nc2ccc(C(=O)N/N=C/c3ccc(C)o3)cc2)cc1	0	25	5	15*	7	0
CC(C)c1ccc(NS(=O)(=O)c2ccc(Cl)nc2)cc1	22	5	4	-18	8	11
Cc1cc(C)nc(/N=c2/ssnc2Cl)c1	-7	4	-21	1	34	-1
COc1ccc2c(c1)c(CC(=O)NCc1cc([N+](=O)[O-])ccc1O)c(C)n2C(=O)c1ccc(Cl)cc1	5	6	8	24*	3	27
Cc1nc2c(C)cccc2cc1C(=O)N/N=C/c1cccnc1	0	8	4	14*	-6	1
COc1cc2c(c(OC)c1CC=C(C)C)C[C@H](c1ccc(O)cc1O)CO2	-3	-2	-5	19*	9	2
O=C(N/N=C/c1cccnc1)c1ccc(NC(=O)C(c2ccccc2)c2ccccc2)cc1	.	19	110*	1	7	-3
O=C(c1cc2ccccc2o1)N1CCN(c2ncccn2)CC1	-16	-8	3	-1	9	-3
CCNS(=O)(=O)c1ccc(NC(=O)Nc2ccc3c(c2)OCO3)cc1	2	-10	0	25*	8	0
CCCCCCNC(=O)N[C@H](C(=O)NCCC[C@H]1CN2C(=NC[C@H]2C)N1CCC(c1ccccc1)c1ccccc1)C(C)O (stereo partly specified)	-3	.	18	.	12	.
COc1cc(/C=N/NC(=O)c2cc(-c3c(C)nn(-c4ccccc4)c3C)n[nH]2)ccc1O	9	-6	35	1	-50	0
COc1cccc(CNc2nc(-c3cccnc3)nc3ccccc23)c1	-7	44	7	-13	-1	-1
Cc1cc(C)c2c(C)[nH]nc2n1	43	5	162*	0	11	0
COc1ccc(OC)c(-c2csc(NC(=O)c3ccc(F)cc3)n2)c1	86*	-3	11	-2	44	1
CCC(=O)N1CCC(C)(C(=O)Nc2ccc3c(c2)OCO3)C1 (stereo unspecified)	.	.	.	.	.	0
CNc1oc(-c2ccc(OCc3ccccc3)cc2)nc1C#N	64	-36	3	33*	-34	-3
CC1Cn2c(Cc3ccccc3)nnc2S1 (stereo unspecified)	.	.	.	.	.	-1

From PubChem BioAssay
